The source of these data is PubChem BioAssay (NCATS).

A number with no mark means an inactive call. Records with an inconclusive call do not appear. The source made the active and inactive calls. Unless noted, calls follow the shape of the dose curve; as a rule, active = well fitted curve in either direction with a large enough effect (not every such curve was filed as active); inconclusive = small, poorly fitted or top-dose-only effect, or another doubt; inactive = flat fitted curve, though single readings scatter.

Assay [1] deals with Lysosomal acid glucosylceramidase (Homo sapiens) (UniProt P04062). Put plainly: Glucocerebrosidase-p2 (AID 348; in the data active = potency below about 10 µM; also: potency is read from the fitted curve at half-maximal effect). The conditions noted are these: purified GBA, blue fluorogenic substrate, 40 min. The gist of the method: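 Compounds titrated from 0.6 nM upwards against 0.2 nM enzyme in pH 5.9 citric acid/KH2PO4, taurocholate, tween-20; blue fluorogenic substrate 80 uM, 40 min room temperature, stopped and read Ex 365/Em 440 for AC50.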
Lysosomal acid glucosylceramidase (Homo sapiens), sequence (P04062 whole entry, looked up): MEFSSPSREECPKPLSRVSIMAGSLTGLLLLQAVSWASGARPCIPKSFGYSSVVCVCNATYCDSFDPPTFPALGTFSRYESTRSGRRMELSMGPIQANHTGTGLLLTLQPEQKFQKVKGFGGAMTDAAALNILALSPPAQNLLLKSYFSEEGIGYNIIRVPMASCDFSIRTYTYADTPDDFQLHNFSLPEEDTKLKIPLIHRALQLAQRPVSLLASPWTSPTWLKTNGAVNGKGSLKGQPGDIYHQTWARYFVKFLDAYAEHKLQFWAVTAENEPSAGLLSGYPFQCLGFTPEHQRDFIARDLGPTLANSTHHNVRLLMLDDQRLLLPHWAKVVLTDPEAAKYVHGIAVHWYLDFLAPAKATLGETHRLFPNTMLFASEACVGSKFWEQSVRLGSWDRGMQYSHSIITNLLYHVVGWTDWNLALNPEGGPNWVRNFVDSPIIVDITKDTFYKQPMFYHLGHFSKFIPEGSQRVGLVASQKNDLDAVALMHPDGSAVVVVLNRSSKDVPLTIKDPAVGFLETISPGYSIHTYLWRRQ

A short description of assay [2]: AP1 Signaling Pathway (AID 357). Also: % is scaled to controls: 0 for no effect and ±100 for the full control effect. The conditions noted are these: ME-180 AP-1-bla reporter, EGF-induced, beta-lactamase ratio, 5 h; at 7.69 µM (top of the series) unless noted. Summed up: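 ME-180 cells with beta-lactamase reporter under AP-1 response element, stimulated with EC50 EGF; compounds tested in titration series, 5 h at 37 °C. CCF4 substrate added 2.5 h at room temperature; 460/530 nm emission ratio gave %activity and AC50.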

For assay [3], the target named is Cytochrome P450 1A2 (Homo sapiens) (UniProt P05177). Nature of the assay: p450-cyp1a2 (AID 410; calls by dose curve; also: potency is read from the fitted curve at half-maximal effect). The conditions noted are these: recombinant CYP1A2, luciferin-ME demethylation, luminescence; series mostly up to 57 µM. The gist of the method: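 Inhibition was calculated relative to 57 uM furafylline (full inhibition). The reaction used human CYP1A2 at 20nM with Luciferin-ME at its Km, 100uM, driven by an NADPH-regenerating system for 60 min at room temperature.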
Cytochrome P450 1A2 (Homo sapiens), sequence (P05177 whole entry, looked up): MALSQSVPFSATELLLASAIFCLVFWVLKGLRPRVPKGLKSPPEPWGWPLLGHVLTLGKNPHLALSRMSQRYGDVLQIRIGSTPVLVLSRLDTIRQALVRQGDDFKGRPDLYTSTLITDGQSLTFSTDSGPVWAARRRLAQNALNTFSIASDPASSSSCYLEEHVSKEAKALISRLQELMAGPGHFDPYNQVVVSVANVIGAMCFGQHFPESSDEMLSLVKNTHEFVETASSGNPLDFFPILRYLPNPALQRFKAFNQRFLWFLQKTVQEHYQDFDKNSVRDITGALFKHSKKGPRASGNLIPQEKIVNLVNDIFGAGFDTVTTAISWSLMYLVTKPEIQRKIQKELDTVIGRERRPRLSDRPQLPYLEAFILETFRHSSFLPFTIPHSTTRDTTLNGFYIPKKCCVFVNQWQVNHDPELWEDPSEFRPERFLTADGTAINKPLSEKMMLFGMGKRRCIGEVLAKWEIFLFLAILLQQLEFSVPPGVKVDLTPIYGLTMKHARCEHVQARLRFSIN

Assay [4] addresses Glucocorticoid receptor (Homo sapiens) (UniProt P04150). Nature of the assay: GR-EFC Redistribution (AID 451; calls by dose curve; also: potency is read from the fitted curve at half-maximal effect). The conditions noted are these: CHO-K1 GR-EFC translocation, beta-gal luminescence, 2 h. Summed up:
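Translocation of GR-ED fusion to nuclear EA restores b-gal, read by luminescence after 1 h room-temperature detection. Engineered CHO-K1 biosensor cells, 1,000/well, exposed 2 h at 37 C to titrations up to 46 uM final.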

The target in assay [5] is 3',5'-cyclic-AMP phosphodiesterase 4B (Homo sapiens) (UniProt Q07343). Put plainly: qHTS Assay for Inhibitors of PDE-IV (AID 607; active = well fitted activation curve with a large enough effect in the main read-out, with a control signal flat, not every such curve was filed as active; also: % of control where 0% means no effect). The conditions noted are these: HEK293 ACTOne CNG channel cells, membrane potential fluorescence; series mostly up to 22.9 µM. Summed up:
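Cell-based read-out of cAMP via a modified cyclic nucleotide-gated channel and membrane potential dye (535/590 nm) in HEK293 cells expressing PDE4 endogenously. Compounds tested up to 22.9 uM final; 100 uM RO 20-1724 reference.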

A short description of assay [6]: qHTS Assay for Identification of Small Molecule Agonists for Hypoxia Response Element Signaling Pathway (AID 914; active = well fitted activation curve with a large enough effect in the signal ratio, with a control signal flat, not every such curve was filed as active; the % refers to the signal ratio; also: potency is read from the fitted curve at half-maximal effect; as to activation: % of control where 0% means no effect). The conditions noted are these: ME-180 HRE-bla reporter, beta-lactamase ratio, CoCl2, 17 h; activation: hits give high values. The gist of the method: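 AC50 values come from titration-series %Activity, taken as the 460/530nm ratio of CCF4 fluorescence (excitation 405nm). CellSensor HRE-bla ME-180 cells were treated 17 hours at 37 C with compound plus an EC50 level of CoCl2.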

Assay [7] in a line: Primary qHTS for small molecule stabilizers of the endoplasmic reticulum resident proteome: Secreted ER Calcium Modulated Protein (SERCaMP) assay (AID 1508630; active = well fitted curve in the direction sought with a large enough effect; an effect the other way counts as inactive or inconclusive; also: % is scaled to controls: 0 for no effect and ±100 for the full control effect). The conditions noted are these: SH-SY5Y GLuc-SERCaMP (Gaussia luciferase released on ER calcium loss) secretion, thapsigargin, luminescence; series mostly up to 38.4 µM. Summed up: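 GLuc-SERCaMP-expressing SH-SY5Y cells, pretreated 16 h with compound, are challenged with thapsigargin to empty ER calcium stores; after 4 h, coelenterazine is added directly to the medium and luminescence is imaged.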

Assay [8] is described as follows: NFAT Signaling Pathway (AID 444).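 Also: carbachol stimulus at about its EC50 of 1 µM final; % is scaled to controls: 0 for no effect and ±100 for the full control effect.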 The conditions noted are these: Jurkat NFAT-bla M1, carbachol, beta-lactamase ratio, 5 h; at 7.69 µM (top of the series) unless noted. The gist of the method: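 Read-out: CCF4 FRET ratio (460 nm/530 nm) after 1 h RT dye loading, used for %activity and AC50 from titration series. Cells: Jurkat NFAT-β-lactamase/M1 line, treated with compound plus 1 uM carbachol for 5 h, 37 °C.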

The nature of assay [9]: Stat Signaling Pathway (AID 446).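 Also: ME-180 cervical cancer cells given 40 pM IL-6 alongside compound; SIE-controlled beta-lactamase reporter measured as 460/530 nm FRET emission ratio; % is scaled to controls: 0 for no effect and ±100 for the full control effect.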 The conditions noted are these: ME-180 SIE beta-lactamase reporter, IL-6 stimulated, 5 h; at 7.69 µM (top of the series) unless noted. The gist of the method: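 Reporter line: ME-180 cervical carcinoma, SIE-beta-lactamase. Treatment: compound with 40 pM IL-6, 5 hrs, 37 C, in low-serum OPTI-MEM with 10 mM HEPES pH 7.3. Detection: 460/530 nm fluorescence.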

Assay [10] has as its target Glucocorticoid receptor (Homo sapiens) (UniProt P04150). Nature of the assay: GR-GFP Redistribution (AID 450;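 active = compounds whose dose series gives a full or clear partial fitted curve of increased nuclear translocation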; also: potency is read from the fitted curve at half-maximal effect). The conditions noted are these: U2OS GR-GFP nuclear translocation, laser cytometry, 2 h.
The target in assay [11] is Mitogen-activated protein kinase 10 (Mus musculus) (UniProt Q61831). Nature of the assay: JNK3 AlphaScreen Assay (AID 530). The conditions noted are these: JNK3 lysate, c-Jun phosphorylation; series mostly up to 57.1 µM. Summed up: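 Room-temperature AlphaScreen kinase assay; pre-activated HepG2 lysate as JNK3 source, biotin-GST-cJun(1-79) substrate, 10 uM ATP, compound 15 min preincubation.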

The nature of assay [12]: Confirmation and Secondary Assay for Modulators of Hemoglobin Beta Chain Splicing at IVS2 654 locus (AID 910; active = well fitted curve in the direction sought with a large enough effect; an effect the other way counts as inactive or inconclusive;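 also: HeLa cells stably carrying EGFP split by mutant beta-globin IVS2-654 intron; per-well total GFP intensity by laser scanning cytometry after 2-day treatment; % of control where 0% means no effect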). The conditions noted are these: HeLa EGFP-654 splicing reporter, GFP fluorescence, 48 h; series mostly up to 38.3 µM. Summed up:
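Readout: per-well total peak green fluorescence (488 nm ex, 500–520 nm em) from objects 5–250 µm, reflecting correct splicing of an EGFP-654 reporter. Compounds were applied for 2 days at 37 °C to overnight-plated HeLa EGFP-654 cells; controls were DMSO and 500 nM IVS2-654 PNA.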

A short description of assay [13]: Confirmation and Secondary Assay for Modulators of Hemoglobin Beta Chain Splicing at IVS2 705 locus (AID 930; active = well fitted curve in the direction sought with a large enough effect; an effect the other way counts as inactive or inconclusive;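 also: HeLa cells stably expressing the EGFP-705 splicing reporter; % of control where 0% means no effect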). The conditions noted are these: HeLa EGFP-705 splicing reporter, GFP fluorescence, 48 h; series mostly up to 38.3 µM. The gist of the method:
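Restored EGFP fluorescence after 2-day compound exposure reports splicing correction in IVS2-705 EGFP reporter HeLa cells; positive control was 500 nM splice-blocking PNA oligo. Signal measured as well total peak GFP intensity (488 nm excitation).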

Assay [14] addresses Ubiquitin carboxyl-terminal hydrolase 1 (Homo sapiens) (UniProt O94782). Nature of the assay: Inhibitors of USP1/UAF1: Pilot qHTS (AID 504865; active = well fitted curve in the direction sought with a large enough effect; an effect the other way counts as inactive or inconclusive;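 also: rhodamine fluorescence freed from ubiquitin-rhodamine substrate followed over time; top concentration of the series differs between compounds; % is scaled to controls: 0 for no effect and ±100 for the full control effect; nearly all actives have a fitted effect of over 35% in size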). The conditions noted are these: purified USP1/UAF1, Ub-rhodamine cleavage fluorescence; series mostly up to 54.9 µM. Summed up:
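USP1/UAF1 complex (1nM) preincubated with compound 15 min at room temperature, then Ub-Rho substrate (150nM final) added. Fluorescence read kinetically at 480/540 nm, 6 reads every 60 seconds. Buffer: 50mM HEPES pH 7.8, 0.5mM EDTA, 0.1 mg/ml BSA, 1mM TCEP, 0.01% Tween-20.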

For assay [15], the target named is Cytochrome P450 3A4 (Homo sapiens) (UniProt P08684). Put plainly: qHTS Assay for Activators of Cytochrome P450 3A4 (AID 885; active = well fitted curve in the direction sought with a large enough effect; an effect the other way counts as inactive or inconclusive; also: nearly all actives have a fitted effect of over 65% in size). The conditions noted are these: recombinant CYP3A4, Luciferin-PPXE luminescence, 60 min; series mostly up to 57.1 µM. Summed up: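 Signal was normalized against complete inhibition by 57 uM ketoconazole. The reaction used 20nM CYP3A4 with 25uM Luciferin-PPXE, 10-min compound preincubation and a 60-min NADPH-supported step at RT.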
Cytochrome P450 3A4 (Homo sapiens), sequence (P08684 whole entry, looked up): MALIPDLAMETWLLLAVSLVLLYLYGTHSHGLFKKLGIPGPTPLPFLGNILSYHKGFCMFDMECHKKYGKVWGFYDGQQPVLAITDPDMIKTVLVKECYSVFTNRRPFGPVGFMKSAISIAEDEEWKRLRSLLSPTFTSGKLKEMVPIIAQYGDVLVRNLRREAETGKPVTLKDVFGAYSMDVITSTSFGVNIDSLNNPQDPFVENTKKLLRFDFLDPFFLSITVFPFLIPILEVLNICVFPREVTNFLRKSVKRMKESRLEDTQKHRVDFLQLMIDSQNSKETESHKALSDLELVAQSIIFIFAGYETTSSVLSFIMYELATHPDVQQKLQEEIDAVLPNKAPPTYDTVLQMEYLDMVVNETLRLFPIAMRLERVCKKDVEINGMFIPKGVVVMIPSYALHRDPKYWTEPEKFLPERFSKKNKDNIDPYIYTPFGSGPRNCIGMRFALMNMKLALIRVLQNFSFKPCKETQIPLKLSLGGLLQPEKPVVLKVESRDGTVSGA

3',5'-cyclic-AMP phosphodiesterase 4B (Homo sapiens), sequence (Q07343 whole entry, looked up): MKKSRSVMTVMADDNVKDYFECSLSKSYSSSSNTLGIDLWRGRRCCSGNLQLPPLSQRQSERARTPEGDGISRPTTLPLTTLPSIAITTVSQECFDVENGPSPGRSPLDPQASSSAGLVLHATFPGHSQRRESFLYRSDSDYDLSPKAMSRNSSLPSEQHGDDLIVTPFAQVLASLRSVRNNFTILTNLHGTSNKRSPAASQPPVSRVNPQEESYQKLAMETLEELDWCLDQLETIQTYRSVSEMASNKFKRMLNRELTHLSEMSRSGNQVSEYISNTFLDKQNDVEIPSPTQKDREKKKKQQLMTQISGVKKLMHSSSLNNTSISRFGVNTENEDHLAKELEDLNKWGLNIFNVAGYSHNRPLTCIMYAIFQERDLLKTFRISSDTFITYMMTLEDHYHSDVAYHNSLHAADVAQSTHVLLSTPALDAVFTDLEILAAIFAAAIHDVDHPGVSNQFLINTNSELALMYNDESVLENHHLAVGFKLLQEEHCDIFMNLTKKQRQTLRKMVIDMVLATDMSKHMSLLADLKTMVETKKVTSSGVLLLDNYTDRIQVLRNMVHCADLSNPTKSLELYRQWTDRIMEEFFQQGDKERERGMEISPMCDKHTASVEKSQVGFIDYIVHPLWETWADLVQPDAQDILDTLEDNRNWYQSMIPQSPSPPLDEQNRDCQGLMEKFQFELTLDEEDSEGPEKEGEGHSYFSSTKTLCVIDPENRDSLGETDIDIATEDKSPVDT
Glucocorticoid receptor (Homo sapiens), sequence (P04150 whole entry, looked up, the tested form may be a part): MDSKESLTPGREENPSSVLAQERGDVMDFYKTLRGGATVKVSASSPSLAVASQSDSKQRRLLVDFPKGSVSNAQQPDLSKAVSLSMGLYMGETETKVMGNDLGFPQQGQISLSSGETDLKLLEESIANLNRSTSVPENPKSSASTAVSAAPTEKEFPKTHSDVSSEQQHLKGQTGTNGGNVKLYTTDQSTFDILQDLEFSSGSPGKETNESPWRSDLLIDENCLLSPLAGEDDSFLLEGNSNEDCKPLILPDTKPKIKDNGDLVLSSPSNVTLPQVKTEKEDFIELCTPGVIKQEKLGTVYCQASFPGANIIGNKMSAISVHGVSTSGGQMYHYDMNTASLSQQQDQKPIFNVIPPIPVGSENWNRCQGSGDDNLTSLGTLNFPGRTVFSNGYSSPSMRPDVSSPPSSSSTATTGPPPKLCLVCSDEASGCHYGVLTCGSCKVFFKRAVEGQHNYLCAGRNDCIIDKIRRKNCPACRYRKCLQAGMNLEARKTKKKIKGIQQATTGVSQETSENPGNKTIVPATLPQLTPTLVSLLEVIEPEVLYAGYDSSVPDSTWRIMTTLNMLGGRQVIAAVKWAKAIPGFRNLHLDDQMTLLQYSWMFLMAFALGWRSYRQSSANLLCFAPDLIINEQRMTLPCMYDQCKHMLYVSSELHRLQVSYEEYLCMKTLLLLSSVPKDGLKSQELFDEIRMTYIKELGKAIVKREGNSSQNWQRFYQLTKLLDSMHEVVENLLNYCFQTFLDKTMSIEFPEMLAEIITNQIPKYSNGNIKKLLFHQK
Ubiquitin carboxyl-terminal hydrolase 1 (Homo sapiens), sequence (O94782 whole entry, looked up): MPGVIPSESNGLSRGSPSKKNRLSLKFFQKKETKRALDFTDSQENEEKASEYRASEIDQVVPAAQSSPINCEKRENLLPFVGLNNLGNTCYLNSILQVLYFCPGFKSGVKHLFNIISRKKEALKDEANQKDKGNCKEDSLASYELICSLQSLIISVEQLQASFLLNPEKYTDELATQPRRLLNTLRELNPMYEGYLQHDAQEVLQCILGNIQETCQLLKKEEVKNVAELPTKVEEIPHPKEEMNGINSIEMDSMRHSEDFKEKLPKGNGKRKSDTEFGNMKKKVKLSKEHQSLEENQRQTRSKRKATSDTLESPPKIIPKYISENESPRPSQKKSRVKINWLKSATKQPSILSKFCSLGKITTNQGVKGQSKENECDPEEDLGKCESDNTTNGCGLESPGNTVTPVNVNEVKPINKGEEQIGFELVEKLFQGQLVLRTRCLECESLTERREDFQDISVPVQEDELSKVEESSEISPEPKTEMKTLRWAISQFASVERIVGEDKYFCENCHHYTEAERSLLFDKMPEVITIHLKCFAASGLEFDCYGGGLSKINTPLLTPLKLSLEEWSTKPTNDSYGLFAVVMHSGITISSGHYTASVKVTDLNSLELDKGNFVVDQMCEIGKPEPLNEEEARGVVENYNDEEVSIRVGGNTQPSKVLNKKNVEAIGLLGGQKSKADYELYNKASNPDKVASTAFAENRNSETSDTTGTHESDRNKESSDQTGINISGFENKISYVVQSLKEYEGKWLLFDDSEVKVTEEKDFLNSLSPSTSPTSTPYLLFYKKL

On to `Cn1c(=O)c(-c2cccs2)nc2cnc(Oc3ccccc3)nc21`, for which the Potency in assay [1] was above 11.4 µM; in assay [3], 7.94 µM (active); in assay [4], above 46 µM; in [6], 3.16 µM (active). In assay [2], the activity change, negative = inhibition is 12.2%. Moreover, the Potency result in assay [5] was “inactive”. Also, the result in assay [7] was inactive.
Consider `COCCn1c(=O)c(C)nc2cnc(OCc3ccccc3)nc21`, for which the Potency in [1] is above 11.4 µM; in assay [10], above 9.22 µM; in assay [4], above 46 µM. The activity change, negative = inhibition in [2] is -16.6%; in assay [8], -3.44%. The activity, negative = inhibition in [9] was -9.48%. In addition, the Potency result in assay [11] and in assay [5] was “inactive” each time. The result in [7] was inactive.
As to `COCCn1c(=O)c(-c2ccc(Cl)cc2)nc2cnc(Oc3ccc(OC)cc3)nc21`, the figures for the Potency in assay [1], in assay [10] and in [4] were above 11.4 µM, above 9.22 µM and above 46 µM, respectively. Also, the results for the activity change, negative = inhibition in [2] and in assay [8] were -18.1% and -1.47%, respectively. Further, the activity, negative = inhibition in assay [9] is -2.62%. Besides, the Potency entry in assay [11] and in assay [5] was “inactive” in each case. Besides, the result in [7] was inactive.
On to `Cc1cnc(CNc2ncnc3ccc(-c4ccccc4C#N)cc23)cn1`, for which the Potency in assay [1] was above 11.4 µM; in assay [10] it was above 46 µM; in [4] it was above 46 µM. Also, the activity change, negative = inhibition in assay [2] was 9.76%; in assay [8], 0.584%. In addition, the activity, negative = inhibition in assay [9] is -10.7%. Further, the Potency entry in assay [11], in assay [5] and in assay [12] was “inactive” each time. Moreover, the outcome in assay [13] and in [7] was inactive.
`c1cncc(CNc2ccnc(-c3cccnc3)n2)c1`: the Potency is above 11.4 µM in [1], above 46 µM in assay [10] and above 46 µM in [4]. For the same compound, the activity change, negative = inhibition in [2] is 8.01%; in [8], 10.2%. The activity, negative = inhibition in [9] is 8.94%. Also, the Potency entry in assay [11], in assay [5] and in assay [14] was “inactive” throughout. For the same compound, the outcome in assay [7] was inactive.
Consider `COc1ccc(-n2c(=O)c(-c3ccc(F)cc3)nc3cnc(OC)nc32)cc1`, for which the Potency in assay [1] is above 11.4 µM; in assay [10] it was above 9.22 µM; in assay [4], above 46 µM. For the same compound, the results for the activity change, negative = inhibition in assay [2] and in assay [8] were -6.43% and 8.51%, respectively. Besides, in [9], the activity, negative = inhibition is -13.4%. Further, the Potency result in assay [11], in assay [5] and in assay [15] was “inactive” each time. For the same compound, the result in assay [7] was inactive.
As for `COc1ccc(Oc2ncc3nc(C)c(=O)n(C4CC4)c3n2)cc1`, the Potency in assay [1] was above 11.4 µM; in assay [10], above 9.22 µM; in assay [4], above 46 µM. The activity change, negative = inhibition was -0.17% in [2] and -5.38% in [8]. For the same compound, the activity, negative = inhibition in assay [9] was -4.78%. Also, the Potency entry in assay [11] and in assay [5] was “inactive” each time. For the same compound, the activation in [6] was -6.35%. Moreover, the outcome in assay [7] was inactive.
